Assays:
Test in all cases: PBM binding z-score (relative to random genomic background probes); higher = stronger binding; sequences stand for … in GC…GCGATTGACAGCGTAGAATGAAGG
[1] = system: PPARg:RXRa DBDmut IVT, anti-RXR (DBD mutation: RXRa K156A/R161A, NR concentration 270 nM, RXRa partner concentration 90 nM)
Outline: (§1)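 Ligand-free nuclear receptor dimers were applied to custom Agilent 4×180K protein-binding microarrays whose double-stranded probes carried direct-repeat seeds, single-nucleotide variants, half-site ablations and random human genomic background sequences in 34-nt variable regions. Incubation lasted 1 h. Binding z-scores were computed against the random background probes from regression-normalized fluorescence.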

[2] = system: PPARg:RXRa IVT, anti-PPARg (NR concentration 270 nM, RXRa partner concentration 90 nM)
Outline: as §1

[3] = system: PPARg DBDmut:RXRa IVT, anti-PPARg (DBD mutation: PPARg1 K132A/R137A, NR concentration 270 nM, RXRa partner concentration 90 nM)
Outline: as §1

[4] = system: PPARg DBDmut IVT, anti-PPARg (DBD mutation: PPARg1 K132A/R137A, NR concentration 270 nM)
Outline: as §1

[5] = system: PPARg homodimer (NR concentration 180 nM)
Outline: as §1

[6] = system: PXR:RXRa (NR concentration 270 nM, RXRa partner concentration 90 nM)
Outline: as §1

[7] = system: PXR homodimer (NR concentration 270 nM)
Outline: as §1

[8] = system: RARa:RXR (NR concentration 270 nM, RXRa partner concentration 90 nM)
Outline: as §1

[9] = system: RARa homodimer (NR concentration 270 nM)
Outline: as §1

[10] = system: RARb:RXRa (NR concentration 270 nM, RXRa partner concentration 90 nM)
Outline: as §1

[11] = system: RARb homodimer (NR concentration 270 nM)
Outline: as §1

[12] = system: RARg:RXRa (NR concentration 270 nM, RXRa partner concentration 90 nM)
Outline: as §1

[13] = system: RARg homodimer (NR concentration 270 nM)
Outline: as §1

[14] = system: RXRa DBDmut IVT, anti-RXR (DBD mutation: RXRa K156A/R161A, NR concentration 90 nM)
Outline: as §1

[15] = system: RXRa homodimer (NR concentration 180 nM)
Outline: as §1

[16] = system: THRa:RXRa (NR concentration 90 nM, RXRa partner concentration 90 nM)
Outline: as §1

[17] = system: THRa homodimer (NR concentration 90 nM)
Outline: as §1

[18] = system: VDR homodimer (NR concentration 270 nM)
Outline: as §1

Row | Sequence | PBM binding z-score [1] | PBM binding z-score [2] | PBM binding z-score [3] | PBM binding z-score [4] | PBM binding z-score [5] | PBM binding z-score [6] | PBM binding z-score [7] | PBM binding z-score [8] | PBM binding z-score [9] | PBM binding z-score [10] | PBM binding z-score [11] | PBM binding z-score [12] | PBM binding z-score [13] | PBM binding z-score [14] | PBM binding z-score [15] | PBM binding z-score [16] | PBM binding z-score [17] | PBM binding z-score [18]
1 | ATCTCTAGGTAAACAAGTTCAGTGAATGCCGAAC | 2.47 | 2.16 | 1.52 | 1.13 | 1.19 | 1.47 | 2.08 | 0.521 | 1.04 | 1.05 | 1.51 | 0.719 | 1.05 | 1.09 | 0.385 | 1.33 | 0.65 | 2.69
2 | GCTAGTTGGTTAGTAAAAGGTCACACACCGGTCG | 0.595 | 2.29 | 0.167 | 0.647 | 4.26 | 5.09 | 1.29 | 6.05 | 3.17 | 3.99 | 4.86 | 4.87 | 4.08 | 0.675 | 5.33 | 3.66 | 2.08 | 1.85
3 | GCGACTGGGGCAAAGCAGGATACCATAAGGTTGG | 4.62 | 3.04 | -0.478 | -1.16 | -0.484 | -0.583 | -0.738 | -0.211 | -0.407 | 0.604 | 0.194 | 0.19 | 0.556 | -0.369 | 0.0149 | 2.27 | -0.419 | -0.417
4 | GCGACTGGGGCATTAGCAGGTTACCATAACTTAA | 3.92 | 2.83 | -0.21 | -0.476 | 0.463 | -0.152 | -0.13 | 0.182 | -0.164 | 0.559 | 0.877 | 0.345 | 0.226 | 0.29 | 0.0797 | 0.892 | 0.101 | -0.236
5 | ACTAGCAGGCCAAGGGTCGCTCAAGATTAGTCCG | 0.554 | 1.95 | -0.249 | -1.1 | 0.333 | 0.247 | -0.683 | 0.951 | -0.617 | 1.35 | 0.923 | 1.12 | 0.872 | -0.27 | 1.13 | 0.795 | -0.633 | -0.246
6 | ATCTCTAAGTAAAAGTTCAGTGAATCCCGAGGAT | -0.124 | 0.598 | 0.919 | 0.992 | 1.15 | 1.72 | 1.61 | 1.19 | 1.33 | 2.33 | 2.23 | 1.54 | 1.99 | 1.09 | 0.961 | 0.533 | -0.127 | 1.62
7 | CGTCAAAGTTCACGGTAACGTAACAGAAAGCAGC | 0.827 | 2.31 | 0.983 | 0.91 | 2.72 | 4.93 | 2.72 | 4.67 | 1.67 | 5.25 | 4.26 | 6.31 | 7.19 | 4.62 | 6.17 | 2.38 | -0.36 | 4.02
8 | TCTAGTGGGTCACGGAGGTCACACACGACGGGTA | 7.01 | 7.92 | 1.74 | 0.78 | 4.58 | 5.92 | 5.35 | 6.43 | 2.44 | 4.78 | 4.95 | 6.73 | 7.18 | 1.53 | 7.69 | 4.26 | 2.34 | 6.17
9 | CCGACTGGCGCAAGGTTACCATAACGCACAGCCA | 0.00884 | -0.432 | -1.08 | -0.725 | 0.0939 | 0.262 | -0.271 | 0.604 | -0.0192 | 0.871 | 0.818 | 0.543 | 0.602 | 0.0804 | 0.892 | 1.23 | 0.443 | -0.0582
10 | TCATATAGGTAAAAGGGGAAAGTCGGTGTGGTAA | 4.82 | 3.69 | 1.31 | 1.21 | 1.73 | 0.624 | 0.862 | 1.17 | 2.27 | 0.958 | 0.789 | 0.447 | 0.236 | 1.95 | 1.19 | 0.512 | 0.383 | 0.386
11 | GCTAGTTGGTCAGTAAACGGTCACACACCGGTCG | 0.107 | 0.661 | 0.0589 | -0.0564 | 0.967 | 0.0338 | 0.06 | 0.591 | 0.301 | 1.76 | 2.63 | 1.5 | 1.33 | -0.0327 | 0.347 | 0.155 | -0.176 | -0.361
12 | CCTACTGGGCCATCAGGACATTGATATCAACGTT | 3.58 | 3.83 | 0.0869 | 0.0679 | 0.687 | -0.0432 | -0.0909 | 0.486 | 0.102 | 0.235 | 0.152 | 0.263 | 0.554 | -0.317 | -0.395 | 1.41 | 1.27 | 0.257
13 | GGAACGAGGGCAAGTTGATAGCTGAGTTTGATGG | 3.45 | 2.67 | 0.246 | -0.342 | 0.0769 | 0.535 | 0.363 | 0.267 | -0.269 | 2.57 | 1.5 | 1.45 | 2.07 | 2.58 | 0.669 | 1.09 | 0.0146 | 1.84
14 | CCTTACGGGTCACGAGGATATAGCACGACGAGCG | 3.74 | 4.93 | 1.1 | 0.884 | 2.13 | 3.42 | -0.093 | 4.41 | 1.37 | 4.59 | 3.37 | 5.53 | 5.26 | 0.944 | 6.1 | 3.16 | 0.656 | 0.89
15 | TATTGTAGATCAATAGAGGTTAAGAAAGTGCGCT | 0.44 | 1.78 | 1.72 | 1.55 | 0.993 | 3.04 | 0.513 | 1.71 | 1.1 | 0.903 | 1.44 | 1.05 | 0.855 | -0.302 | 1.36 | 2.32 | -0.234 | 0.323
16 | GCTAGGTGGTCAGTAAAAGGTCACACACCGGTCG | 0.659 | 2.52 | 0.634 | 0.226 | 4.93 | 5.02 | 1.22 | 5.97 | 2.31 | 4.34 | 5.21 | 6.23 | 5.47 | 0.0546 | 5.57 | 3.55 | 1.73 | 2.03

From the supplement of paper PMC6555819
